# High-throughput results deposited in PubChem BioAssay by National Center for Advancing Translational Sciences (NCATS).
# Most compounds without a hit are left out; they make up all but 17% or so of the library.
# TDP1 block: inhibitors of human tyrosyl-DNA phosphodiesterase TDP1. Q9NUW8. recombinant TDP1, AlphaScreen DNA substrate cleavage. Potency, µM (series often up to 130 µM), for inactives: at the highest dose activity change, negative = inhibition, usual class: inhibitors. 350,000 tested, 0.28% active; note: % is set by controls: 0 for no effect and ±100 for the full control effect; nearly all actives have a fitted effect of over 40% in size
# Target sequence (Q9NUW8 whole entry, looked up): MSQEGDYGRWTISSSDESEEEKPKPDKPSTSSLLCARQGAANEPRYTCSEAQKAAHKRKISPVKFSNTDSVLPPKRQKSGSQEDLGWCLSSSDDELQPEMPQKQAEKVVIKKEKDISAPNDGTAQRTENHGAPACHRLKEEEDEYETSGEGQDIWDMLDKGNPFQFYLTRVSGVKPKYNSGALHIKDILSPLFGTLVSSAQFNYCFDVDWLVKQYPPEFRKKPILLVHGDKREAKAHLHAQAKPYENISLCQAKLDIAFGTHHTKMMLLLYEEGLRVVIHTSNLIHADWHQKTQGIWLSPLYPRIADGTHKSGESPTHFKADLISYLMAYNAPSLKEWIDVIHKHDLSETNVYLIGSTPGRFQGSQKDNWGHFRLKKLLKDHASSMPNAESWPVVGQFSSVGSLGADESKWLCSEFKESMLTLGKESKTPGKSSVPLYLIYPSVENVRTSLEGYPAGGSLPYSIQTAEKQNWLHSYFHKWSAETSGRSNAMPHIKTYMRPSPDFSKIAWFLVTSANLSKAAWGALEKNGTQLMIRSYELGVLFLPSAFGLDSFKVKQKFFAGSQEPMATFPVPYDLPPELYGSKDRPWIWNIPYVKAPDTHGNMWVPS
#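 Signal: AlphaScreen proximity between streptavidin donor and anti-FITC acceptor beads on intact substrate. Reaction: Tdp1 1 nM, substrate 15 nM final, 5 min RT after 15 min compound preincubation.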
# DT40 TDP1 CPT: DT40-hTDP1 cell growth loss with CPT; chicken DT40 Tdp1-/-;hTDP1 cells + 20 nM CPT, ATP luminescence, 48 h; Potency, µM (highest dose often 46.2 µM), without a hit: top-dose activity change, negative = growth inhibition, actives largely listed as inhibitors; 420,000 tested, 12% active; AID 686979; note: % is set by controls: 0 for no effect and ±100 for the full control effect; nearly all actives have a fitted effect of over 55% in size
#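 Chicken DT40 Tdp1-/- cells stably complemented with human TDP1 were seeded at 400 cells/well in medium containing 20 nM camptothecin, exposed to pin-transferred compounds, and grown at 37 °C for at least 48 hr. Viability was read as ATP luminescence.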
# DT40 TDP1 no CPT: qHTS for Inhibitors of human tyrosyl-DNA phosphodiesterase 1 (TDP1): qHTS in cells in absence of CPT. DT40 Tdp1-/- hTDP1 cells, no CPT, ATP luminescence, 48 h. Potency, µM (doses to about 46.2 µM), for inactives: top-dose activity change, negative = growth inhibition, usual class: inhibitors. 420,000 tested, 15% active. AID 686978, 2013; note: % is set by controls: 0 for no effect and ±100 for the full control effect; nearly all actives have a fitted effect of over 55% in size
#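 Growth kinetics read by CellTiter-Glo luminescence after ≥48 hr at 37 °C. Cells: DT40 Tdp1-/- stably carrying human TDP1, 400 per well, compound exposure in the absence of CPT (DMSO vehicle).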
# ClpP mod: qHTS Assay for Activators of ClpP. ATP-dependent Clp protease proteolytic subunit (Bacillus subtilis (strain 168)), P80244. purified B. subtilis ClpP, FRET peptide cleavage, 20 min. Potency, µM (series often up to 57.5 µM), for the others: at the highest dose activity change, negative = active. 340,000 tested, 1.9% active. AID 651965, 2013; active = well fitted falling curve with a large enough effect; inconclusive = small, poorly fitted or top-dose-only effect; inactive = no such curve, though single readings can be large or run the other way; note: the source files actives as falling curves though it sought activators and does not explain the sign; nearly all actives have a fitted effect of over 65% in size
#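 Buffer: 100 mM Tris/HCl pH8, 100 mM KCl, 0.05% low protease BSA, 2.5% glycerol, 0.01% Tween-20. ClpP 10 microg/mL final; 20 min RT; delta FRET normalized to ADEP and DMSO controls.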
# Numbers without * were called inactive; ? = inconclusive; . = not tested or not shown; [ ] = another dose, or the depositor's remark. Unless noted, calls come from the whole dose curve; as a rule, active = well fitted curve in the direction sought with a large enough effect; inconclusive = small, poorly fitted or top-dose-only effect, or another doubt; inactive = no such curve, though single readings can be large; an effect the other way counts as inactive or inconclusive. Potency is the fitted concentration of half-maximal effect.
SMILES,TDP1 block,DT40 TDP1 CPT,DT40 TDP1 no CPT,ClpP mod
Cc1cccc(N2CCN(c3nc(C)cc(C)c3C#N)CC2C)c1 (configuration not stated),3.1%,6.5%,?,.
C[C@H](CO)N1C[C@H](C)[C@@H](CN(C)C(=O)Nc2ccc(C(F)(F)F)cc2)Oc2c(NS(=O)(=O)c3ccc(F)cc3)cccc2C1=O,3.0%,?,-23.4%,-5.8%
Cn1nnnc1SCC(=O)N1c2ccccc2Sc2ccccc21,1.0%,10.3µM*,14.6µM*,-1.6%
Cn1c(=NC(=O)CS(=O)(=O)c2ccccc2)sc2cc(F)ccc21,.,?,?,-13.3%
C=CCN=C1N[C@@H](c2cccc(C(F)(F)F)c2)C(C(=O)OC)=C(C)N1CC,.,?,?,0.9%
Cc1ccc(-c2cn3c(n2)sc2cc(C(=O)NCCC4=CCCCC4)ccc23)cc1,-3.9%,-9.5%,-26.7%,-18.8%
C/C(=N\NC(=O)CSCc1ccc([N+](=O)[O-])cc1)c1ccccc1O,0.0%,5.17µM*,3.66µM*,-0.1%
COCCNC(=O)C1(C)CCCN(C(=O)c2ccc(C)c(F)c2)C1 (configuration not stated),.,-29.0%,-2.7%,-0.6%
Fc1ccccc1/C=N/Nc1nc2ccccc2o1,.,?,-1.9%,-0.5%
COc1ccc([N+](=O)[O-])cc1N,16.6%,.,.,.
CCCc1ccc2oc(C(=O)N3CCN(C4CCS(=O)(=O)C4)CC3)c(C)c2c1 (configuration not stated),4.7%,-10.3%,?,.
Cc1nn(-c2ccccc2)c(N2CCCC2)c1/C=N/NC(=O)c1cc(-c2cccs2)nc2ccccc12,2.8%,?,14.6µM*,-6.1%
CN1C(=O)c2ccccc2N(C)C1c1cccs1 (configuration not stated),1.0%,-3.2%,-21.6%,20µM*
O=C(c1ccc(N2CCN(C3CC(=O)N(Cc4cccs4)C3=O)CC2)cc1)c1cccnc1 (configuration not stated),5.5%,16.4µM*,?,0.1%
COc1ccc2[nH]c3c(=O)n(Cc4ccc(C(=O)N5CCC(C(N)=O)CC5)cc4)c(=S)[nH]c3c2c1,-2.9%,?,29.1µM*,6.0%
CCCCCc1cc(=O)oc2c(C(CCN3CCCC(C)C3)c3cc(OC)c(OC)c(OC)c3)c(OC)cc(OC)c12 (configuration not stated),.,?,29.1µM*,?
OCCNCc1ccc(-c2ccccc2)cc1,-1.8%,-25.9%,?,?
O=C(CSc1nc2ccccc2c(=O)[nH]1)c1ccc(O)cc1O,2.3%,13µM*,?,0.3%
COc1ccc(C2=CC(c3ccc(F)cc3)n3ncc(C(=O)Nc4ccc(C)cc4)c3N2)cc1 (configuration not stated),8.5%,?,?,0.1%
CC1CCN(S(=O)(=O)c2ccc3nc(N4CCN(c5ccccc5F)CC4)ccc3c2)CC1,-2.6%,-13.6%,?,-5.4%
COc1cc2c(cc1OC)-c1cc(Nc3cccc(C)c3)nc(=O)n1CC2,.,?,-13.6%,.
Cc1nn(-c2ccccc2)c(N2CCCC2)c1/C=N/Nc1ccc(S(N)(=O)=O)cc1[N+](=O)[O-],10.8%,16.4µM*,14.6µM*,-2.7%
CCN(CC)CCCNC(=O)c1ccc2c(c1)sc1nc(-c3ccc(C)cc3)cn12,3.9%,2.31µM*,2.31µM*,-27.4%
CCC1C(=O)Nc2nc(-c3ccccc3)c(-c3ccccc3)n2N=C1C (configuration not stated),4.5%,20.6µM*,23.1µM*,-2.0%
CC(C)NC(=O)N(C)C[C@H]1Oc2ccc(NC(=O)Nc3ccccc3)cc2C(=O)N([C@@H](C)CO)C[C@@H]1C,1.1%,2.6%,5.7%,1.2%
SMILES,TDP1 block,DT40 TDP1 CPT,DT40 TDP1 no CPT,ClpP mod
CCCNC(=O)c1cc2c(c(-c3cccc(-c4ccccc4F)c3)n1)[C@H](CCO)N(C(=O)CC1CC1)C2,.,16.4µM*,16.4µM*,-6.9%
CC1=C(C(=O)N(C(C)C)C(C)C)CC(CC(=O)NCc2cccs2)C(=O)N1Cc1ccccc1 (configuration not stated),.,?,?,-4.0%
COCC(=O)Nc1cc(C(=O)NC2C3CC4CC2CC(O)(C4)C3)cc2nc(-c3ccccc3)n(C)c12 (configuration not stated),.,-1.0%,-5.1%,.
Cc1cc(C)n2nc(C)c(Br)c2n1,3.0%,18.0%,1.9%,.
O=c1[nH]c(=S)[nH]c2c1C(c1ccc(Cl)cc1)OC(C1CCCCC1)C2 (configuration not stated),.,?,?,0.4%
CC1CC(C)(C)CC2(C1)NC(=O)N(CC(=O)Nc1cc([N+](=O)[O-])ccc1F)C2=O (configuration not stated),0.5%,14.6µM*,10.3µM*,-0.5%
Cn1nc(C(=O)NC2CCC(O)CC2)c2ccccc2c1=O (configuration not stated),1.3%,1.5%,5.9%,-1.0%
CCOc1ccc(/C=C/c2nc(C#N)c(N3CCN(c4ccc(OC)cc4)CC3)o2)cc1,4.7%,0.5%,-24.5%,?
Cc1ccc(-c2n[nH]c3c2C(c2cccc(O)c2)N(c2ccc(C(=O)O)cc2)C3=O)cc1 (configuration not stated),2.3%,2.7%,16.4%,-0.8%
Cn1c2c(c(=O)n(C)c1=O)C(C(F)(F)F)(C(F)(F)F)N=C(c1ccccc1Cl)N2,-2.0%,23.1µM*,?,-1.8%
CCOC(=O)C1(CCOc2ccccc2)CCN(Cc2ccc(COC)o2)CC1,.,7.31µM*,?,.
COc1cnc(-c2ccccn2)nc1N(C)C,8.8%,?,2.91µM*,.
CCC(O)CNC(=O)CCc1nnc(C2(c3ccc(Cl)cc3)CCC2)o1 (configuration not stated),5.1%,-4.6%,-4.9%,.
CNC(C)C#Cc1ccc2sc3cccc(OC)c3c(=O)c2c1 (configuration not stated),.,?,14.6µM*,-6.8%
COc1cc2c(=O)c(C(=O)c3ccc(C)c(C)c3)cn(Cc3ccccc3)c2cc1OC,8.1%,14.6µM*,?,-4.3%
CCOC(=O)c1c(NC(=O)CSc2cccc[n+]2[O-])sc(C(=O)Nc2ccccc2)c1C,0.0%,?,18.4µM*,.
COc1ccc(OC)c(C(=O)CSc2ncc3c(n2)-c2ccccc2N(Cc2ccccc2C)S3(=O)=O)c1,0.0%,18.4µM*,?,-3.2%
Cc1ccc2nsnc2c1NC(=O)c1ccc([N+](=O)[O-])o1,8.1%,?,23.1µM*,.
COc1ccc(Cn2cc(CN3CC(N4CC=CC4)CS3(=O)=O)nn2)cc1 (configuration not stated),.,-4.2%,-11.6%,0.5%
CCOc1ccc(N(C(=O)c2cnccn2)C(C(=O)NC2CCCCC2)c2ccc(O)cc2)cc1 (configuration not stated),0.0%,17.9%,-19.5%,.
